Source: PubChem BioAssay (National Center for Advancing Translational Sciences (NCATS))
AmpC no deterg – qHTS Inhibitors of AmpC Beta-Lactamase (assay without detergent). P00811. AmpC nitrocefin hydrolysis, absorbance 480 nm, 0.0001% Triton. Potency, µM (titrated, usually from 57.1 µM), hits mostly inhibitors. actives 0.52% (n = 330,000). AID 485341, 2010; further: nearly all actives have a fitted effect of over 20% in size
Target sequence (P00811 whole entry, looked up): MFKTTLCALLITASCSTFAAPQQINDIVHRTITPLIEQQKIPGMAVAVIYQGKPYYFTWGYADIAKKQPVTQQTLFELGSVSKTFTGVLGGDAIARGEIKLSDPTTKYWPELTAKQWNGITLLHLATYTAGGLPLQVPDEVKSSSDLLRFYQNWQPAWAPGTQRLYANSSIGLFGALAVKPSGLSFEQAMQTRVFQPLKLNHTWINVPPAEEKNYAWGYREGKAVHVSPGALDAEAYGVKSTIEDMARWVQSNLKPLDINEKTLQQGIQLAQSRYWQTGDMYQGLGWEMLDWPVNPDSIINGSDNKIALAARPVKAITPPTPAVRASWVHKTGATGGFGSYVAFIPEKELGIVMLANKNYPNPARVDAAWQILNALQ
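20 mM phosphate pH 7.0 + 0.01% (detergent screen) or 0.0001% Triton X-100; 5.3 nM AmpC reagent; cpd preinc 15 min RT; nitrocefin (800 uM stock) to start; A480 q20 s × 4 min; Activity was normalised to no-enzyme and no-compound control wells.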
Sm TGR block – qHTS Assay for the Inhibitors of Schistosoma Mansoni Peroxiredoxins; Schistosoma mansoni thioredoxin glutathione reductase (TGR), Q962Y6; purified TGR, DTNB reduction, TNB absorbance 405 nm; Potency, µM (top dose mostly 114 µM), actives largely listed as inhibitors; actives 3% (n = 360,000); AID 485364, 2010; further: nearly all actives have a fitted effect of over 60% in size
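Kinetic colorimetric format: TGR-catalysed, NADPH-driven DTNB reduction monitored via TNB absorbance. Enzyme dispensed at 20 nM; compound exposure 15 min at room temperature before reaction start.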
AmpC inh detg – qHTS Inhibitors of AmpC Beta-Lactamase (assay with detergent). P00811. AmpC hydrolysis of nitrocefin, absorbance 480 nm, 0.01% Triton. Potency, µM (titrated, usually from 114 µM), most hits filed as inhibitors. actives 0.041% (n = 370,000); further: nearly all actives have a fitted effect of over 25% in size
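20 mM phosphate pH 7.0 + 0.01% (detergent screen) or 0.0001% Triton X-100; 5.3 nM AmpC reagent; cpd preinc 15 min RT; nitrocefin (800 uM stock) to start; A480 q20 s × 4 min; Activity was normalised to no-enzyme and no-compound control wells.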
Large screens that a line does not name were inactive. Shown are actives, neighbours in structure and some others; about 3.3% of the full set was active somewhere. The call rests on the fitted dose curve; in most records, active means well fitted curve in the direction sought with a large enough effect; inconclusive means small, poorly fitted or top-dose-only effect, or another doubt; inactive means no such curve, though single readings can be large; an effect the other way counts as inactive or inconclusive.

CCOC(=O)C1/C(=N\O)CC(C)(O)C(C(=O)OCC)C1c1ccc(N(C)C)cc1 (stereo not drawn)	Sm TGR block 35.5µM
CCOc1ccc(CC(=O)Nc2nnc3n2CCS3)cc1	none (no result: AmpC no deterg)
COc1cc(/C=C2/SC(=S)N(Cc3ccccc3)C2=O)ccc1O	none
CCN(CC)CCCN1C(=O)C(=O)/C(=C(/O)c2ccc3c(c2)OCCO3)C1c1ccc(C)o1 (stereo not drawn)	Sm TGR block 50.1µM, AmpC inh detg inconclusive
O=C(Cn1cnc2onc(-c3ccc(F)cc3)c2c1=O)N1CCN(c2ccc(F)cc2)CC1	none (no result: AmpC no deterg)
Cc1ccc(C)c(N2C(=O)N(Cc3ccccc3C)c3ccccc3S2(=O)=O)c1	none (no result: AmpC no deterg)
CCOc1ccc(C(=O)N2CCc3cc(OC)c(OC)cc3C2COc2ccc3c(C)cc(=O)oc3c2)cc1OCC (stereo not drawn)	none (no result: AmpC no deterg)
CN(C)CCCN(C(=O)CCS(=O)(=O)c1ccccc1)c1nc2cc3c(cc2s1)OCO3	Sm TGR block 4µM
CC(=O)c1ccccc1NS(=O)(=O)c1cc2c(cc1C)NC(=O)CO2	none (no result: AmpC no deterg)
CC(N=Cc1cc([N+](=O)[O-])ccc1O)c1ccccc1 (stereo not drawn)	none
Cn1c(=O)c(=O)n(C)c2cc(N3CCCC3)c(NS(=O)(=O)c3ccc(F)cc3)cc21	Sm TGR block inconclusive
CC(=O)c1cccc(NS(=O)(=O)c2cccc(S(=O)(=O)c3ccc(Br)cc3)c2)c1	Sm TGR block 13µM (no result: AmpC no deterg)
CCC1CCCCN1Cc1ccc(CNS(=O)(=O)c2ccc3c(c2)oc(=O)n3C)o1 (stereo not drawn)	Sm TGR block 79µM
O=Cc1cccc(Oc2ncccn2)c1	AmpC inh detg inconclusive
O=C(CSc1ccc(-c2ccco2)nn1)N1CCCCC1	Sm TGR block inconclusive
COC(=O)c1cccc(-c2ccc(C(c3c(C)[nH][nH]c3=O)c3c(C)[nH][nH]c3=O)o2)c1	Sm TGR block 14.1µM
O=C(O)CN1C(=O)/C(=C\c2cccc(OCc3ccccc3)c2)SC1=S	Sm TGR block 0.5µM, AmpC inh detg inconclusive
CCCc1cc(=O)[nH]c(SCC(=O)c2cc(C)n(CC(F)(F)F)c2C)n1	none
Brc1ccc(-c2nn3c(-c4ccco4)nnc3s2)o1	Sm TGR block 8.9µM
NC(=S)Nc1cccc(-c2n[nH]c(=S)o2)c1	none
COCCCNc1oc(/C=C/c2ccccc2)nc1C#N	none
CCC1CCc2c(c3ccccc3[nH]c2=O)O1 (stereo not drawn)	none
Cc1ccc(S(=O)(=O)NC(Cc2ccccc2)C(=O)NN)cc1 (stereo not drawn)	AmpC inh detg inconclusive
Cc1nnc(N2CCCC(C(=O)NCc3ccccc3F)C2)c2nn(-c3ccc(Cl)cc3)c(C)c12 (stereo not drawn)	none (no result: AmpC no deterg)
COc1ccccc1-c1ccc(/C=C2/C=C(CC(C)C)OC2=O)o1	AmpC no deterg inconclusive, Sm TGR block 35µM
CC1=C(C(=O)Nc2ccccc2C)C(c2ccc[nH]2)n2ncnc2N1 (stereo not drawn)	Sm TGR block inconclusive (no result: AmpC no deterg)
COc1ccc(Cl)c2sc(N(CCN(C)C)C(=O)CCS(=O)(=O)c3ccc(C)cc3)nc12	AmpC inh detg inconclusive
CC(CNC(=O)c1ccc2nc(Cc3ccccc3)oc2c1)c1ccccc1 (stereo not drawn)	none (no result: AmpC no deterg)
CCCn1c(=O)n(-c2cc(Cl)c(OC)cc2OC)c(=O)c2c3c(sc21)CN(C(C)=O)CC3	none (no result: AmpC no deterg)
Cn1c(C(C#N)C(=O)c2sc3ccccc3c2Cl)nc2ccccc21 (stereo not drawn)	AmpC inh detg inconclusive
O=C(c1cccc(Cl)c1)N1c2nc(-c3ccco3)nn2C2(CCCCC2)[C@@H]2CCCC[C@@H]21	none (no result: AmpC no deterg)
COc1ccc2nc3ccccc3nc2c1N	Sm TGR block inconclusive
CN1COc2ccc3ccccc3c2C1	Sm TGR block 4µM
Cc1ccc(N2CC(O)Cn3c2nc2c3c(=O)n(C)c(=O)n2C)cc1 (stereo not drawn)	none
O=C(NCC(c1ccco1)N1CCOCC1)c1cccc([N+](=O)[O-])c1 (stereo not drawn)	AmpC inh detg inconclusive
COc1ccc(NC(=O)C2CCN(S(=O)(=O)c3ccc4[nH]c(=O)ccc4c3)CC2)cc1Cl	none (no result: AmpC no deterg)
Cc1nn(C(C)(C)C)c(OC(=O)c2c(F)cccc2F)c1Sc1ccccc1	none (no result: AmpC no deterg)
COc1cccc(N2C(=O)CC(Nc3ccc(N4CCOCC4)cc3)C2=O)c1 (stereo not drawn)	Sm TGR block inconclusive
Cc1nn2c(C)c(C(=O)NCC(C)c3ccccc3)cnc2c1-c1ccccc1 (stereo not drawn)	none (no result: AmpC no deterg)
COc1ccc(C)cc1-n1c(C)cc(C=O)c1C	none
CC(C)CCNC(=O)Cn1cc(S(=O)(=O)Cc2ccc(F)cc2)c2ccccc21	none (no result: AmpC no deterg)
COc1ccc(OC)c2sc(N(CCCN(C)C)C(=O)CCS(=O)(=O)c3ccccc3)nc12	Sm TGR block 3.2µM
Cc1ccc(OCCn2c(NC(=O)c3ccco3)nc3ccccc32)cc1	AmpC no deterg 20µM
COc1ccccc1Nc1ncc2c(n1)CCN(CC(C)C)C2	none (no result: AmpC no deterg)
CC(C)(C)c1ccc(C(=O)N2CC(=O)Nc3ccc(F)cc3C2c2ccc(F)cc2)cc1 (stereo not drawn)	none (no result: AmpC no deterg)
Cc1ccc(S(=O)(=O)C(CNC(=O)C(=O)NCCc2ccc(F)cc2)c2cccs2)cc1 (stereo not drawn)	none (no result: AmpC no deterg)
O=C(NCC12CC3CC(CC(C3)C1)C2)c1cc2nc(-c3ccc(F)cc3)cc(C(F)(F)F)n2n1	none (no result: AmpC no deterg)
C/C(=N\NC(=S)Nc1ccc(F)cc1)c1ccc2c(c1)OCCO2	AmpC no deterg 20µM
Cc1nn(C)c2c1c(C(F)(F)F)cc(=O)n2C(C)C(=O)N1CCN(c2ccccc2)CC1 (stereo not drawn)	none (no result: AmpC no deterg)
CCc1cc(SC#N)cc(C)c1NC(=O)CCl	Sm TGR block 10µM
COc1cccc(-c2ccc3ncnc(NCc4cccnc4)c3c2)c1	none
CCCC(=O)Nc1ccc(NC(=O)c2cccc(OC)c2)cn1	AmpC inh detg inconclusive
O=C(N/N=C/c1ccco1)c1cccc(N2CCCC2=O)c1	none
CC1CCCCN1C(=O)CSc1n[nH]c(-c2ccccc2)n1 (stereo not drawn)	none (no result: AmpC no deterg)
CCc1ccc(NC(=O)CSc2ccc(-c3ccco3)nn2)cc1	Sm TGR block 20µM
Cc1cc(C)nc(OC(=O)c2ccc(Cl)cc2Cl)n1	Sm TGR block 22.4µM
COc1ccc(CCNC(=O)c2nc(SCc3ccc(F)cc3)ncc2Cl)cc1OC	none (no result: AmpC no deterg)
O=C(CSc1nnc(-c2ccco2)o1)Nc1c(F)cccc1F	none
O=C(NCCN1CCC(Cc2ccccc2)CC1)C1CCN(S(=O)(=O)N2CCC3(CC2)OCCO3)CC1	none
COc1ccc(N2CCN(C(=O)c3cccn3-c3nnc(N4CCCC4)s3)CC2)cc1	none (no result: AmpC no deterg)
O=c1c(N2CCN(c3cccc(Cl)c3)CC2)csc2ccc(Cl)cc12	none (no result: AmpC no deterg)
O=C(NCc1cccnc1)/C(=C/c1ccc(-c2ccc(Cl)cc2)o1)S(=O)(=O)c1ccccc1	Sm TGR block 20µM
Cc1cccc(C(=O)N=c2c(C#N)cc3c(=O)n4cccc(C)c4nc3n2Cc2ccco2)c1	Sm TGR block 45µM, AmpC inh detg inconclusive
Cc1cccc(NC(=S)NC(=O)C2CC2)c1	Sm TGR block 35µM
COc1ccc(NC(=O)c2cc(S(=O)(=O)Nc3ccc(OC)cc3)cs2)cc1	AmpC no deterg 11.2µM
CCn1c(-c2ccco2)nc2ccccc21	Sm TGR block 32µM
COc1ccc(OCCCCn2c(C3CC(=O)N(c4cccc(Cl)c4)C3)nc3ccccc32)cc1 (stereo not drawn)	none (no result: AmpC no deterg)
Cc1ccc(C)c2sc(N3CCN(C(=O)c4ccco4)CC3)nc12	Sm TGR block 56µM (no result: AmpC no deterg)
COc1ccccc1COn1c(=O)c(-c2ccco2)[n+]([O-])c2ccccc21	Sm TGR block 14µM
O=C(Nc1nccs1)c1cc(-c2ccco2)nc2ccccc12	AmpC no deterg inconclusive, Sm TGR block 56.2µM
N#Cc1c(NC(=O)c2ccc([N+](=O)[O-])o2)sc2c1CCC2	Sm TGR block 35µM
